Measured values as given in the supplement of paper PMC11732987, “Enantioselective OTUD7B fragment discovery through chemoproteomics screening and high-throughput optimisation” (Communications Chemistry, 2025).

What was measured:
Assay in all cases: log2 ratio of Biotin-Ahx-Ub-VS probe labelling (fragment/DMSO); higher = less target engagement (more negative = stronger competition), active = hit call of the paper (q ≤ 0.05, log2 ratio ≤ -1)
Settings in all cases: compound concentration: 200 uM; treatment time: 3 h
USP19 = molecular target: T1, USP19 (UniProt O94966)
T1 sequence (whole entry): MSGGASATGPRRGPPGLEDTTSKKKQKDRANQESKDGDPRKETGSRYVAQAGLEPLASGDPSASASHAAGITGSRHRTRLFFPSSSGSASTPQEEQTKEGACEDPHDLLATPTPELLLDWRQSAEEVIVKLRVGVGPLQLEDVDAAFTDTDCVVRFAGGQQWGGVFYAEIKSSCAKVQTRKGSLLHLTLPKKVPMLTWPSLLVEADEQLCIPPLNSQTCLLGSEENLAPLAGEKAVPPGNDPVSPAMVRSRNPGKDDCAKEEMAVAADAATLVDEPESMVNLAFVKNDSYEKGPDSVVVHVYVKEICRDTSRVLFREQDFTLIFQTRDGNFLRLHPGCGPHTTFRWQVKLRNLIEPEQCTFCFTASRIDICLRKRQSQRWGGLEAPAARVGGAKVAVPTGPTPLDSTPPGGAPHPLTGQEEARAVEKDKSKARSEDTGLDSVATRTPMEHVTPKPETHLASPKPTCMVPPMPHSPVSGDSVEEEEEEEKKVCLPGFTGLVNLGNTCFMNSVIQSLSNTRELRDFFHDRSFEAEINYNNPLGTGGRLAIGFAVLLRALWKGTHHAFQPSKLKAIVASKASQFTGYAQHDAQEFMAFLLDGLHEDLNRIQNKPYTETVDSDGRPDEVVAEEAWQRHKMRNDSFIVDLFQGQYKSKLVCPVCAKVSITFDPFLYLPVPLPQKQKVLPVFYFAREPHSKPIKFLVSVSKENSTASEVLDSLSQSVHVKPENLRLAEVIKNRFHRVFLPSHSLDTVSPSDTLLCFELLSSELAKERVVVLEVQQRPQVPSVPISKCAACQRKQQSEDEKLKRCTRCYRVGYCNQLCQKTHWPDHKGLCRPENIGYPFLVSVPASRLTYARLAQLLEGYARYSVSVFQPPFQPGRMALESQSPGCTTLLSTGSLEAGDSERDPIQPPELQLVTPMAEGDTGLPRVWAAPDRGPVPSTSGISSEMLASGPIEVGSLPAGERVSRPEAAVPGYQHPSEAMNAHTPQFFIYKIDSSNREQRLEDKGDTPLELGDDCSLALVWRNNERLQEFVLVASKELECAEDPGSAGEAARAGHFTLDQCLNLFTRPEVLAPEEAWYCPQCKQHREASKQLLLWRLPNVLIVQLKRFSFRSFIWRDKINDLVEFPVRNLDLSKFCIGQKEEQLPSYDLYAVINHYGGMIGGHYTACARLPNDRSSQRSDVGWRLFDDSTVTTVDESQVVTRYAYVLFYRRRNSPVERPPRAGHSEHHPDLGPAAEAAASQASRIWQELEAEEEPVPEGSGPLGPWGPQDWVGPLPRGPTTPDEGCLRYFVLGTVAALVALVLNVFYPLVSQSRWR
In short: (§1)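 Labelled DUBs were enriched with NeutrAvidin, digested with LysC and trypsin, and run by diaPASEF LC-MS/MS. The labelling used Biotin-Ahx-Ub-VS at 0.5 µM final for 1 h on HEK293T lysate (495 µg per sample) previously treated in triplicate with fragment at 200 µM or vehicle for 3 h. Values are average log2 fragment/vehicle ratios by unpaired t-test on global-median-normalised Spectronaut quantities of proteins with ≥2 unique peptides.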

USP22 = molecular target: T2, USP22 (UniProt Q9UPT9)
T2 sequence (whole entry): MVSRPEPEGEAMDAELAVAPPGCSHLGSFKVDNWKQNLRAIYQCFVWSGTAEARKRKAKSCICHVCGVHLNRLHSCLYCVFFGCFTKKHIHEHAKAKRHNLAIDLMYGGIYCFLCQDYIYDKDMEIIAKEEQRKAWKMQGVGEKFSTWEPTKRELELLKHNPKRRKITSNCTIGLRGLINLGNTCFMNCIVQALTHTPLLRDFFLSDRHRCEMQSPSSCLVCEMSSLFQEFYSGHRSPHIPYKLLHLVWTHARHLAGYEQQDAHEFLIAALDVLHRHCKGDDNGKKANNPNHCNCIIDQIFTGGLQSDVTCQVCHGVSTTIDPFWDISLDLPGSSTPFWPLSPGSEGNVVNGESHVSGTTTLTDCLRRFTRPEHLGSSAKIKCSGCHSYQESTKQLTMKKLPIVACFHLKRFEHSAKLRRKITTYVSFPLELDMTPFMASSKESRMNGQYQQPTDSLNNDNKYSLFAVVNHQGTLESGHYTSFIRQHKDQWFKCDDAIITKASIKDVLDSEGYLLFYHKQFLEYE
In short: as §1

USP24 = USP24 (UniProt Q9UPU5)
Sequence of USP24 (Q9UPU5 whole entry): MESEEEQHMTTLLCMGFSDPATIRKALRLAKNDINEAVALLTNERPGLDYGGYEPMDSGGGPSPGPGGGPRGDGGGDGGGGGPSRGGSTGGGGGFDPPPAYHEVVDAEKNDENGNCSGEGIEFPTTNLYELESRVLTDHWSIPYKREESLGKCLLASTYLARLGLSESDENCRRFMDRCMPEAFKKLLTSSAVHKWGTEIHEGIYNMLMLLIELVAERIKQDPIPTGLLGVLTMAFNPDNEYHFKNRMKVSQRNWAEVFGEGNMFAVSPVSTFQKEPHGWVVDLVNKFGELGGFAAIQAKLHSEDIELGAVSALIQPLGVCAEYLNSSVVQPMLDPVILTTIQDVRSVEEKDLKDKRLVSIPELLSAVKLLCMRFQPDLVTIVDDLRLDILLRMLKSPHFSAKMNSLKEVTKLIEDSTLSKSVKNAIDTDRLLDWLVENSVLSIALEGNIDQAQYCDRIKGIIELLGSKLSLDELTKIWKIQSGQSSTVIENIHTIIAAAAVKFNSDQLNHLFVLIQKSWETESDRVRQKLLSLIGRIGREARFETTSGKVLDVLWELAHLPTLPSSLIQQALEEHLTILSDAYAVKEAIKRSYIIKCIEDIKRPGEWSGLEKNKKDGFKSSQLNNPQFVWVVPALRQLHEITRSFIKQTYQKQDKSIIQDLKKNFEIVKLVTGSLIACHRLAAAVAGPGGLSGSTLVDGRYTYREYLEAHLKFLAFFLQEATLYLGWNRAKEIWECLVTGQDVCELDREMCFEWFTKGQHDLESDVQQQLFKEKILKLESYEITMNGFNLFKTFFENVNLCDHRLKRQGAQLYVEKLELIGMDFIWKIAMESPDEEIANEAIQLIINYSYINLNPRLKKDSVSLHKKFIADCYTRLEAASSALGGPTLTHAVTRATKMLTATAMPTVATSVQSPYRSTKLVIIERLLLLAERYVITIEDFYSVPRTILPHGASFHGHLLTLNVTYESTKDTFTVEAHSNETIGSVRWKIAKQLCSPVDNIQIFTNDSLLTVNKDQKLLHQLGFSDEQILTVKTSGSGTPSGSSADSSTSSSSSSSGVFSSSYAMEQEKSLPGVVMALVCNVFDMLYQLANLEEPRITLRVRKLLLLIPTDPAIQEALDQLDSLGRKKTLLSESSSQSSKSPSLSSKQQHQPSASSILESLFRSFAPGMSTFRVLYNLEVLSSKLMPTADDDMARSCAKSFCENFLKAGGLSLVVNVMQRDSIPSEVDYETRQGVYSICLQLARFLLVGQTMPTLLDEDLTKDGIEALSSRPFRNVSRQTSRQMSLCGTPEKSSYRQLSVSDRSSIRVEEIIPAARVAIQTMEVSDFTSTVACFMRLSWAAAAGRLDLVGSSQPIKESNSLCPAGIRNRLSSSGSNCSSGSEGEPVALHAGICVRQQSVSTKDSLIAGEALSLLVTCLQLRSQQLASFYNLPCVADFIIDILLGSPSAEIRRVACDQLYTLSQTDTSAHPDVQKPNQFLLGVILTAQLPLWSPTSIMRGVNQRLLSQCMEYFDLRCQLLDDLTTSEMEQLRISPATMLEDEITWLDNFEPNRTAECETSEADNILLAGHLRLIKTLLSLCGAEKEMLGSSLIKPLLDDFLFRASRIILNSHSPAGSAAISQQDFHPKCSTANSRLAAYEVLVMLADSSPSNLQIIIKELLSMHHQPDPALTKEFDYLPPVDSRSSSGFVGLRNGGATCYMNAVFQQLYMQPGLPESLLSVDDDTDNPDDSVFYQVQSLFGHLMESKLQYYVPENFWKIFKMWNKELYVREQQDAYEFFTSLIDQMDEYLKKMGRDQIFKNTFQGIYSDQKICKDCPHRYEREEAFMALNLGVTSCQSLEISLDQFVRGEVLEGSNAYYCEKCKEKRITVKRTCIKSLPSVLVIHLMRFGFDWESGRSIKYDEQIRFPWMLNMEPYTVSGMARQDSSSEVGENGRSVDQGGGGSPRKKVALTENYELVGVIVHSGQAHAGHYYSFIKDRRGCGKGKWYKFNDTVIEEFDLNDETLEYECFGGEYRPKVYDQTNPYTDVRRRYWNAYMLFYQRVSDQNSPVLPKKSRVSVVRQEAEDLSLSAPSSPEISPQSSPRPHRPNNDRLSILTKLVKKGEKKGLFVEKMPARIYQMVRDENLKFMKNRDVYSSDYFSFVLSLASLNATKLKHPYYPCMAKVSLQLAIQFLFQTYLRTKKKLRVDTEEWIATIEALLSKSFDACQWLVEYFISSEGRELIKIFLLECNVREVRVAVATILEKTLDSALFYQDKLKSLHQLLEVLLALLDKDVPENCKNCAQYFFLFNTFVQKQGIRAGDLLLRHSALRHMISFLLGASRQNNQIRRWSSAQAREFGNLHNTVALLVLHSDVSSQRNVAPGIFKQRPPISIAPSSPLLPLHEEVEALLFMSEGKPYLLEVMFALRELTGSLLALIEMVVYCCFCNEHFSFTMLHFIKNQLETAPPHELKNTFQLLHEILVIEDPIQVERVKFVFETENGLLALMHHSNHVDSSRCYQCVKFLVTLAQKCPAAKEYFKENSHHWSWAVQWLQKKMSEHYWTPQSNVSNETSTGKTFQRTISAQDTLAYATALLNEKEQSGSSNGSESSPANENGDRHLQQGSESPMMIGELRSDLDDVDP
In short: as §1

USP25 = molecular target: T3, USP25 (UniProt Q9UHP3)
T3 sequence (whole entry): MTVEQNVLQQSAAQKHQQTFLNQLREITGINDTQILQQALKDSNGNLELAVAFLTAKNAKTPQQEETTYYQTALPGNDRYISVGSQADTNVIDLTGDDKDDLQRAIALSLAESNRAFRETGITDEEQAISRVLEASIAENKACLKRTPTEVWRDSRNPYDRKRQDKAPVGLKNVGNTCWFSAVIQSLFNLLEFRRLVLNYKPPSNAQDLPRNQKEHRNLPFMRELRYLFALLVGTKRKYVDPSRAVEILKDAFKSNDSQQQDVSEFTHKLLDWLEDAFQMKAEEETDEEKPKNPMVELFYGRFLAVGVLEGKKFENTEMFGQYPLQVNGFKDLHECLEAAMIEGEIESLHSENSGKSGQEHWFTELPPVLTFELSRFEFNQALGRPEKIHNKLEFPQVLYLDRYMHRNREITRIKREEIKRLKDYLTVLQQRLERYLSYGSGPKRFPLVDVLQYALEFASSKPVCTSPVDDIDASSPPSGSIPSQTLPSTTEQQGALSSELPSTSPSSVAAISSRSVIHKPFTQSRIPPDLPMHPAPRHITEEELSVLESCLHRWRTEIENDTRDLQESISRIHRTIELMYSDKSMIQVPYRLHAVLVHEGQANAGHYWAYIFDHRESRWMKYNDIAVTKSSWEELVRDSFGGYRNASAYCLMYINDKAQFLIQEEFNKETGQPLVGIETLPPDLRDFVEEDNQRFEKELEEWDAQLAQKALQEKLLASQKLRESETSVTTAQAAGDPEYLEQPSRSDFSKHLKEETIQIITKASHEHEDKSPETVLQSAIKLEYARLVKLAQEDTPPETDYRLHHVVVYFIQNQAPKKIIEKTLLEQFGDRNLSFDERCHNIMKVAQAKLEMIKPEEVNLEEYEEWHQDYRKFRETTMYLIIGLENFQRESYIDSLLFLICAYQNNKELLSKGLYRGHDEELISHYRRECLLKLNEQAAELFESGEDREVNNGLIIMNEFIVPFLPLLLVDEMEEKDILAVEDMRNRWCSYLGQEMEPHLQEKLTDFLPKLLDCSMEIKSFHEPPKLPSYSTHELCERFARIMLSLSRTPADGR
In short: as §1

USP28 = molecular target: T4, USP28 (UniProt Q96RU2)
T4 sequence (whole entry): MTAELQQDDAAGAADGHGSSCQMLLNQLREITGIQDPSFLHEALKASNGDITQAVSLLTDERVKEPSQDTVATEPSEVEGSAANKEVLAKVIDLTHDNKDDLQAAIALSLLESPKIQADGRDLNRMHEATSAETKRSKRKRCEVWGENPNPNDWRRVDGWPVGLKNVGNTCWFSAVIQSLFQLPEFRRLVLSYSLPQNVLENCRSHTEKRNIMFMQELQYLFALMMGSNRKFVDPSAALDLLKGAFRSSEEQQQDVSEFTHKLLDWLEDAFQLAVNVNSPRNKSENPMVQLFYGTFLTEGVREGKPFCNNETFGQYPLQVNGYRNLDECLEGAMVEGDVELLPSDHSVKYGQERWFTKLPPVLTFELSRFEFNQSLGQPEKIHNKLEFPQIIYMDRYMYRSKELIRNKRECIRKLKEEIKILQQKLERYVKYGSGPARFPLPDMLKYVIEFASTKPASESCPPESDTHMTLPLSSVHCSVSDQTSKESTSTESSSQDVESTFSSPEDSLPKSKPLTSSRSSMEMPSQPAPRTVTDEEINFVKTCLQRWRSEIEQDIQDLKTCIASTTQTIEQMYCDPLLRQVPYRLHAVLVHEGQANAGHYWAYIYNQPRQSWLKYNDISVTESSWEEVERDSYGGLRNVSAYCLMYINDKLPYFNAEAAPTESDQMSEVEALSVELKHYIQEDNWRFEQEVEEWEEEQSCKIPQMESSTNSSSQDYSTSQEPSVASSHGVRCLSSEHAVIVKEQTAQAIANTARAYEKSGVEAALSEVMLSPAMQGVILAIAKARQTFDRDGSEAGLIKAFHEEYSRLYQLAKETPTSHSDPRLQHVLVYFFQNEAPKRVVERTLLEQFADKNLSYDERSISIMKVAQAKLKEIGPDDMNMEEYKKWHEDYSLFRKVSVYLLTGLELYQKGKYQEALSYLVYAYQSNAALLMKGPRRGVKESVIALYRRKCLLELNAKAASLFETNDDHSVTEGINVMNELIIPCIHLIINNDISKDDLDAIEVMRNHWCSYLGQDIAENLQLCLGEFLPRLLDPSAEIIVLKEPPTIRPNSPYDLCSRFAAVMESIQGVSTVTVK
In short: as §1

Measured: log2 ratio of Biotin-Ahx-Ub-VS probe labelling

Cc1cnc2[nH]cc(CCNC(=O)CCl)c2c1
inactive: USP19 -0.044 | USP22 -0.375 | USP24 -0.209 | USP25 -0.347 | USP28 -0.759
